Data reported in PubChem BioAssay (NCI).
The panel holds about 79,000 compounds, 15% with a hit somewhere; the sample as a whole holds those more often. The source made the active and inactive calls. Rule as the data show it: active = growth inhibition above about 70%; inactive = the rest.

assay: NCI Yeast Anticancer Drug Screen. Data for the rad50 strain (AID 155);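 also: 0% = growth of vehicle-only cultures of the same strain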; details: S. cerevisiae rad50 strain growth inhibition; at 50.0 µM; stronger effect = higher value
Procedure, shortened: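 Compounds were tested on a yeast strain with an engineered DNA damage repair alteration; the reported value is growth inhibition normalised to vehicle treatment.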

Structure (SMILES) | growth inhibition
O=C(O)c1c[n+]([O-])ccc1Cl | 12.8% (inactive)
C[N+](C)(C)CC(=O)N/N=C/c1oc(-c2cccc([N+](=O)[O-])c2)c(-c2cccc([N+](=O)[O-])c2)c1[N+](=O)[O-] | 19.4% (inactive)
O=c1[nH]c(=O)n(C2OC(COP(=O)(O)OP(=O)(O)O)C(O)C2O)cc1F (stereo not given) | 1.4% (inactive)
O=c1[nH]c(=O)n(C2OC(CO)C(O)C2O)cc1OCc1ccccc1 (stereo not given) | -31.8% (inactive)
COc1ccc(C(=O)/C=c2/c(CC(=O)c3ccc(OC)cc3)nc3nnc(N)n23)cc1 | 15.5% (inactive)
COc1cc([C@@H]2C3C(=O)c4ccccc4C3[C@@H](c3cc(OC)c(OC)c(OC)c3)C23Cc2ccccc2C3=O)cc(OC)c1OC (stereo not given in full) | -6.5% (inactive)
Cn1c(=O)c2c(nc(CCNC(=O)c3ccccc3)n2C)n(C)c1=O | -1.15% (inactive)
O=C(NC1CCCCC1)C1C2CC3OC(=O)C1C3C2 (stereo not given) | -10.8% (inactive)
COc1ccc(-c2cc(-c3ccccc3)nc(-c3cccc([N+](=O)[O-])c3)c2)cc1 | -1.6% (inactive)
Cc1ccc(S(=O)(=O)CC(=O)c2ccc(Br)cc2)cc1 | -2.7% (inactive)
N[C@H](CCC(=O)NCP(=O)(O)O)C(=O)O | -43.7% (inactive)
NOCc1cc(Cl)sc1Cl | 24.9% (inactive)
CCN(CC)CCCCCOC(=O)c1ccccc1 | 23.2% (inactive)
CC(=O)OC1CC(OC(C)=O)C(OC(C)=O)CC1OC(C)=O (stereo not given) | 7.95% (inactive)
CN1CCN(c2c3c(nc4ccccc24)CCCC3)CC1 | -6.45% (inactive)
CC(C)(C)C(=O)CC(=O)C(F)(F)C(F)(F)C(F)(F)F.CC(C)(C)C(=O)CC(=O)C(F)(F)C(F)(F)C(F)(F)F.CC(C)(C)C(=O)CC(=O)C(F)(F)C(F)(F)C(F)(F)F.[Eu] | 9.65% (inactive)
O=C1CC2CCC(C1)S2=O (stereo not given) | 19.6% (inactive)
N#CC1(N(O)C(=O)Nc2ccccc2)CCCCC1 | 5.55% (inactive)
Nc1ccc2[nH]cc(CCC(=O)O)c2c1 | -11.8% (inactive)
CC12CCc3ccccc3C1=NNC(=O)C2 (stereo not given) | -3.2% (inactive)

Structure (SMILES) | growth inhibition
Cc1cccc(NC(=S)Nc2ccc(-c3ccc(NC(=S)Nc4cccc(C)c4)cc3)cc2)c1 | -0.2% (inactive)
CCC(CC(N)=O)C(C#N)(C#N)C(N)=O (stereo not given) | 12.9% (inactive)
O=C(O)/C=C/c1ccccc1Cl | -9.7% (inactive)
OC(COc1cccc(C(F)(F)F)c1)CN1CCN(c2ccccc2)CC1 (stereo not given) | 83.7% (active)
COc1cc(/C=C2\C(=O)N(C(=O)c3ccc(NC(C)=O)cc3)N=C2C)ccc1O | -44.7% (inactive)
COC(=O)c1cc(CN(C)C)c(O)c(CN(C)C)c1 | -20.3% (inactive)
CCOC(=O)c1c(N=P(c2ccccc2)(c2ccccc2)c2ccccc2)nnc(-c2ccccc2)c1-c1ccccc1 | -36.4% (inactive)
Nc1cc2c(cc1/C=C1\CCNC1=O)OCO2 | -5.65% (inactive)
CC(C)CCCC(C)C1CCC2(C)C3=C(CCC12C)C1(C)CCC(=O)C(C)(C)C1CC3 (stereo not given) | 73.1% (active)
COc1ccc(C2CC(=O)N(CC(=O)O)C(=O)C2)cc1 | 13.9% (inactive)
CC(Cc1ccccc1)c1ccccc1 (stereo not given) | 15.9% (inactive)
Cc1cc(=O)n(-c2ccccc2)c(=O)n1-c1nc2ccccc2[nH]1 | 19% (inactive)
c1ccc2cc(CNCCCCNCCCNCc3ccc4ccccc4c3)ccc2c1 | 63.8% (inactive)
CCCCCCCCCCCCCCCCCCCCCC(=O)O | -16.1% (inactive)
[Cl][Pt+2][Cl].[NH-]CC1(C[NH-])CCC1 | 1.1% (inactive)
COc1cc2c(c3oc(=O)cc(CCC(=O)O)c13)C1CC(=O)OC1O2 (stereo not given) | 3.75% (inactive)
CN=C(Nc1cccc(C(F)(F)F)c1)SCc1ccc(N=C=S)cc1 | 9.7% (inactive)
CCCCCCCCCCCO | -5.75% (inactive)
O=c1cccc2c3ccccc3ccn12 | 22.9% (inactive)
O=C(NCCCCCCCCNC(=O)c1cccc2ccccc12)c1cccc2ccccc12 | 14.2% (inactive)
